Compound activity (PubChem)
FECH block: human FECH heme synthesis enzyme inhibition; P22830; purified FECH, Ni-mesoporphyrin absorbance 550 nm; calls only at 10 µM (by protocol); 3.3% of 20,000 active; AID 1671448;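 active = enzyme reaction rate more than 3 SD below the solvent-only control wells on the same plate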;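 note: lower slope than DMSO wells means FECH inhibition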
Target sequence (P22830 whole entry, looked up): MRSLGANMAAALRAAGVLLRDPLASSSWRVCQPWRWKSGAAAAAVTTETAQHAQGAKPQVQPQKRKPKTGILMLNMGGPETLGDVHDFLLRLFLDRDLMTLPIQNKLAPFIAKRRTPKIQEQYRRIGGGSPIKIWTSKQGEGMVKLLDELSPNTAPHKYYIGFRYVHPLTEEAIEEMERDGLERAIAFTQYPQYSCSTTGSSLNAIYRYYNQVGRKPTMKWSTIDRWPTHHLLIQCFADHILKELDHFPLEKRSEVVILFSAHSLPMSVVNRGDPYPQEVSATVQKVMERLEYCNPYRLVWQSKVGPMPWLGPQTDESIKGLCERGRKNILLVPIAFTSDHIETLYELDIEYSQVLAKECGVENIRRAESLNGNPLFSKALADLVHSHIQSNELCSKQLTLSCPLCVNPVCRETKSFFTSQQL
The depositor's hits bear a star; i = inactive; + = active, no number. Shown is part of a subset that was picked to be rich in hits.

SMILES	FECH block
CCN1C(=O)c2ccccc2Sc2cc(-c3noc(CNC(=O)c4cccs4)n3)ccc21	i
Cc1ccccc1NCc1cc(=O)n2[nH]c(NCc3ccc(F)cc3)nc2n1	+
COc1ccc(C(=O)Nc2cc(C)nn2-c2ncnc3c2cnn3-c2ccc(C)cc2C)cc1	i
Cc1cccc(C)c1OC1CN(C(=O)CSc2nnc(N)s2)C1	i
CSc1nc(Nc2cccc(F)c2)c(C#N)c(-c2ccc(Cl)cc2)n1	i
O=C(NC1CCCC1)C1CCN(c2ccc(-c3ccc(F)cc3)nn2)CC1	i
Cc1cccc2c(=O)n(CCN3CCCC(c4ccccc4)C3)cnc12 (configuration not stated)	i
CC(C)CCNc1nc(Nc2cccc(Cl)c2)c2cnn(-c3ccccc3)c2n1	i
O=C(Nc1ccc2nc(CCc3ccccc3)[nH]c2c1)C1CCN(S(=O)(=O)N2CCOCC2)CC1	i
CC(C)(C)c1ccc(-c2nc3nc(CN4CCN(c5ccccc5)CC4)cc(=O)n3[nH]2)cc1	i
CCOc1ccccc1NC(=O)CN1c2ccc(C(C)C)cc2-c2ccccc2S1(=O)=O	+
CC(C)(C)c1ccc(-c2nc3nc(CNc4ccc(Cl)cc4)cc(=O)n3[nH]2)cc1	i
CCN(CCN(C)C)c1ncc(NS(=O)(=O)c2cc(C)cc(C)c2)cc1C(=O)O	i
Cc1ccc(C(C)NC(=O)CN2CCS(=O)(=O)CC2)cc1 (configuration not stated)	i
CCc1noc(CN(CC)C(=O)C(c2cccc(C)c2)N(C)C)n1 (configuration not stated)	i
Cc1nc2ncnn2c(Sc2ccc(NC(=O)Nc3ccc(F)c(Cl)c3)cc2)c1C	i
CCC(=O)Nc1nc2n(n1)C(c1ccc(Cl)cc1)C=C(c1ccccc1)N2 (configuration not stated)	i
CCOC(=O)CCc1c(C)nc2nc(CNc3cccc(C(F)(F)F)c3)[nH]n2c1=O	+
COc1cc2c(cc1CN1CCN(c3cc(C(N)=O)ccn3)CC1)CCC2	i
CCc1c(C)nc2ncnn2c1Sc1ccccc1NC(=O)c1ccc(F)cc1	+
Cc1cc(Cl)ccc1Nc1c(-c2ccc3c(c2)CCCC3)c(=O)c1=O	i
COC(=O)c1cccc(NS(=O)(=O)c2cc(N3C(=O)CCS3(=O)=O)ccc2C)c1	i
COc1ccc(S(=O)(=O)NCCn2c(-c3ccc(C)cc3)nc3cccnc32)cc1Cl	i
O=C1NCC2(CCCN(Cc3ccc(-c4ccccc4)s3)CC2)O1 (configuration not stated)	i
Cc1cccc(N2C(=O)N(Cc3ccc(C)c(C)c3)c3ccccc3S2(=O)=O)c1	+
SMILES	FECH block
Cc1cc(C)cc(Oc2cc(SCC(=O)Nc3ccc(F)cc3Cl)ncn2)c1	+
O=C(CN1CCCN(Cc2cccc(Cl)c2)S1(=O)=O)Nc1cccc(Cl)c1	i
CCc1cc(CN(C)C(=O)c2cnon2)on1	i
CCOCCCNC(=O)C1CCN(c2ccc(-c3ccc(F)cc3)nn2)CC1	i
Cc1ccc(C2=CC(c3ccccc3Cl)n3nc(NC(=O)c4cccc(C)c4)nc3N2)cc1 (configuration not stated)	i
CCC(=O)Nc1nc2n(n1)C(c1ccc(Cl)cc1)C=C(c1ccc(Cl)cc1)N2 (configuration not stated)	i
Cc1cccc(NC(=O)Nc2c(C)nc3nc(C)[nH]n3c2=O)c1	i
COc1ccc(S(N)(=O)=O)cc1-c1noc(C2CCCCC2)n1	i
C=CCn1cc(CN[C@H](C)c2cccc(OC)c2)c(C)n1	+
Cc1ccn2c(=O)cc(COc3cccc(NC(=O)C(C)C)c3)nc2c1	+
COc1ccc(Nc2cc(C)nc(N3CCN(S(=O)(=O)c4cc(OC)ccc4OC)CC3)n2)cc1	i
CCCc1c(C)nc2ncnn2c1Sc1ccc(NC(=O)c2cc(OC)c(OC)c(OC)c2)cc1	i
Cc1cccc(CN2CCN(CC(=O)Nc3ccc(F)cc3)S2(=O)=O)c1	+
Cc1cccc(OCCN2CCCN(C(=O)c3ccco3)CC2)c1C	i
CCc1cccc(NC(=O)CCC(=O)NCc2ncc[nH]2)c1	i
Cc1nc2nc(CN(c3ccccc3)S(=O)(=O)c3ccccc3)nn2c(C)c1Cl	i
COc1ccc(C(=O)Nc2ccccc2SCc2cc(=O)n3c(ncn3C(C)C)n2)cc1	i
O=C(CN1CCCN(Cc2cccc(F)c2)S1(=O)=O)Nc1ccc(F)c(Cl)c1	i
Cc1cccc(N(Cc2nc3nc(C)cc(C)n3n2)C(=O)COc2ccccc2)c1	+
CC[C@H]1CN(C(=O)c2cnc(N3CCN(C)CC3)nc2C)CC[C@@]1(C)O	i
CC(C)Cn1c(CNS(=O)(=O)c2ccc(Cl)cc2)nc2cccnc21	i
COc1ccc(OC)c(Nc2nc(NCc3ccccc3OC)nc3c2cnn3-c2ccccc2)c1	i
O=c1cc(CN2CCCC2)nc2nc(NCc3ccc(F)cc3)[nH]n12	i
CC(C)c1cc(CN(C)Cc2cn[nH]c2-c2ccc(F)cc2)no1	i
COc1cc(OC)c(Nc2c(-c3ccc4c(c3)CCCC4)c(=O)c2=O)cc1Cl	i
SMILES	FECH block
O=C(CN1CCN(Cc2ccccc2F)S1(=O)=O)Nc1ccc(F)c(Cl)c1	i
O=C(NCc1ccccc1)c1ccc(CN2CC(=O)N3CSCC3C2=O)cc1 (configuration not stated)	i
Cc1nn(CC(=O)N2CCNCC2C(=O)NCc2ccccn2)c(C)c1C (configuration not stated)	i
Cc1cc(N(C)C)nc(N2CCN(S(=O)(=O)c3ccc(C)c(C)c3)CC2)n1	i
Cc1cccc(C(=O)Nc2nc3n(n2)C(c2ccccc2Cl)C=C(c2ccccc2)N3)c1 (configuration not stated)	i
CCc1ccc(NS(=O)(=O)c2ccc(C(=O)N(C)C)s2)cc1	i
CC(C)(C)c1ccc(-c2nc3nc(CNc4ccccc4F)cc(=O)n3[nH]2)cc1	+
O=C(NCc1ccccn1)c1nc[nH]c1C(=O)NCc1ccccn1	+
CCCc1c(C)nc2ncnn2c1Sc1ccc(NC(=O)c2ccccc2OCC)cc1	+
COc1cc(S(=O)(=O)N2CCN(c3nc(C)cc(N4CCOCC4)n3)CC2)c(C)cc1C	i
CCOc1ccccc1NC(=O)CCS(=O)(=O)c1ccc2c(c1)CC(=O)N2C	i
CCOc1ccc(N(Cc2nc3nc(C)cc(C)n3n2)C(=O)c2ccccc2C)cc1	i
CC(Cc1cnccn1)NC(=O)c1cccc(-c2cccc(F)c2)c1 (configuration not stated)	i
COc1ccc(Nc2cc(C)nc(N3CCN(S(=O)(=O)c4ccc(Cl)cc4)CC3)n2)cc1	i
O=C(NCc1ccc(Cl)cc1)c1nc(N2CCCC2)c2oc3ccccc3c2n1	i
Cc1ccc(NC(=O)C2CCCN2S(=O)(=O)c2ccc3c(c2)CCCC(=O)N3)cc1N(C)C (configuration not stated)	i
CCC(=O)Nc1ccccc1-c1nnc(SCC(=O)Nc2cc(Cl)ccc2OC)[nH]c1=O	i
CCOc1ccc(NC(=O)CN2CCCN(Cc3ccccc3)S2(=O)=O)cc1	+
COc1ccc(NC(=O)c2cc(-c3ccc(OC)c(S(N)(=O)=O)c3)n[nH]2)cc1	i
COc1ccc(NCc2nc3nc4c(c(=O)n3[nH]2)CCC4)c(OC)c1	i
CCC(C)c1ccc(Nc2cc(-n3nc(C)cc3C)ncn2)cc1 (configuration not stated)	i
Cc1ccc(C(=O)N(Cc2nc3nc(C)cc(C)n3n2)c2ccc(F)cc2)cc1	i
